Compounds without any hit were thinned out: in the full panel of roughly 79,000, 15% have a hit. No stated cut-off is given here; in the data, active means growth inhibition above about 70%; inactive means the rest.
Columns and labels:
[1] = NCI Yeast Anticancer Drug Screen. Data for the rad50 strain (AID 155);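 further: 0% = growth of vehicle-only cultures of the same strain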; conditions: S. cerevisiae rad50 strain growth inhibition; at 50.0 µM; hits give high values
Outline: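 Genetically altered yeast (DNA repair pathway); compound treatment; growth inhibition vs vehicle ctrl.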

[2] = NCI Yeast Anticancer Drug Screen. Data for the mec2-1 strain (AID 157); conditions: S. cerevisiae mec2-1 strain, at 50.0 µM, hits give high values
Outline: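 Cells of the genetically defined mec2-1 yeast strain are incubated with test compound. Inhibition of growth is calculated against vehicle-treated controls.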

[3] = NCI Yeast Anticancer Drug Screen. Data for the sgs1 mgt1 strain (AID 161);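 further: 0% = growth of cultures given vehicle only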; conditions: S. cerevisiae sgs1 mgt1 strain, at 50.0 µM, hits give high values
Outline: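 Inhibition of yeast growth, normalised to vehicle-treated controls, is reported for a strain bearing genetic alterations in DNA damage repair.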

[4] = NCI Yeast Anticancer Drug Screen. Data for the cln2 rad14 strain (AID 165);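 further: 0% = growth equal to vehicle treated cultures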; conditions: S. cerevisiae cln2 rad14 strain, at 50.0 µM, hits give high values
Outline: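 The screen exposed genetically defined yeast (cln2 rad14) to test compounds and scored growth inhibition relative to vehicle-treated controls.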

[5] = NCI Yeast Anticancer Drug Screen. Data for the bub3 strain (AID 167); conditions: S. cerevisiae bub3 mutant strain, at 50.0 µM, hits give high values
Outline: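 Yeast carrying a defined mutation is treated with each compound, and growth is compared with that of vehicle-exposed cells to give inhibition.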

[6] = NCI Yeast Anticancer Drug Screen. Data for the mlh1 rad18 strain (AID 175); conditions: S. cerevisiae mlh1 rad18 strain growth inhibition; at 50.0 µM; hits give high values
Outline: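 Compound-treated yeast growth, normalised to vehicle controls. Strain bears defined DNA repair mutations.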

Measured: growth inhibition

NC(=O)c1csc(CCCCCCc2nc(C(N)=O)cs2)n1
inactive: [1] -13.8% | [2] -15.5% | [3] -5% | [4] 8.75% | [5] -21.2% | [6] -21.1%

O=c1c2cccnc2ncn1CCCN1CCCCC1
inactive: [1] -23.8% | [2] 1.85% | [3] 9.25% | [4] -7.5% | [5] 5.65% | [6] -6.25%

COC(=O)Nc1nc2ccc(SC)cc2c(=O)[nH]1
inactive: [1] -9.55% | [2] -5.55% | [3] 3.2% | [4] 6.45% | [5] -17.8% | [6] -29.6%

CCCC(=O)C(C)(C)C
inactive: [1] 18.2% | [2] -12.4% | [3] -35% | [4] -41.5% | [5] -22.1% | [6] 6.75%

CCOC(=O)/C(F)=C/c1cccc(C)c1
inactive: [1] -5.05% | [2] -23% | [3] -17.9% | [4] -4.7% | [5] -5.45% | [6] -3.1%

CC1(O)CCC2CC1C2(C)CO (stereo not drawn)
inactive: [1] 2% | [2] 7.45% | [3] -9.15% | [4] -28.4% | [5] -7.05% | [6] 3.1%

CC(C)(C)C1=CC(=O)C(C#N)(C(C)(C)C)C1=O (stereo not drawn)
inactive: [1] 11.2% | [2] -5.7% | [3] 7.15% | [4] -36% | [5] 1.6% | [6] 6.55%

COc1nc(NC2OC(CO)C(O)C(O)C2O)cc(=O)[nH]1 (stereo not drawn)
inactive: [1] -4.2% | [2] -7.45% | [3] 1.45% | [4] -3.15% | [5] -37.7% | [6] -6.45%

CC(=O)[C@@H](C)C(=O)N1C(=O)OC[C@@]12[C@@H]1CC[C@@H](C1)C2(C)C
inactive: [1] -13.8% | [2] -31.4% | [3] -25.9% | [4] -26.4% | [5] 10.8% | [6] -32%

CN(C)C(=O)Sc1ccc([N+](=O)[O-])cc1Cl
inactive: [1] 15.4% | [2] 4.6% | [3] 5.7% | [4] 14.6% | [5] -4.3% | [6] 16.8%

CCC/C=C/C=C/C1CC(O)C(O)C(=O)C1CO (stereo not drawn)
inactive: [1] 5.25% | [2] -29.6% | [3] 17.1% | [4] 7.9% | [5] 1.9% | [6] -0.7%

C/C(CC(C)C)=N/Nc1ccc([N+](=O)[O-])cc1[N+](=O)[O-]
inactive: [1] 5.85% | [2] -2.05% | [3] 2.65% | [4] -42.6% | [5] 19.9% | [6] 26.8%

Nc1ccc(NC(=S)Nc2ccccc2)cc1
inactive: [1] -2.35% | [2] -18.3% | [3] -3.15% | [4] 2.2% | [5] -7.05% | [6] -12.7%

CCCC(=O)OCC1OC(n2ccc(N)nc2=O)C(OC(=O)CCC)C1OC(=O)CCC (stereo not drawn)
inactive: [1] 18.6% | [2] -22.4% | [3] 36.3% | [4] 17.8% | [5] 10.6% | [6] 8.2%

CCCCCCOC(=O)C(O)C(C)(Cl)c1ccccc1 (stereo not drawn)
inactive: [1] 11.3% | [2] 9.9% | [3] 4.6% | [4] 15.9% | [5] 12.6% | [6] 13.7%

CC1CCC(C(C)(C)NO)C(=O)C1 (stereo not drawn)
inactive: [1] -2.8% | [2] 0% | [3] -4.8% | [4] -8.1% | [5] -2.1% | [6] 0.7%

CC(C)C(/C=C/c1ccccc1)=N\NC(=S)NN
inactive: [1] -5.25% | [2] -5.9% | [3] 17.1% | [4] 13.4% | [5] 26.6% | [6] 32.4%

CC1(C)C2CC(=O)C1(C)C(OCc1ccccc1)C2 (stereo not drawn)
inactive: [1] -21.2% | [2] 12.6% | [3] 6.1% | [4] 22.1% | [5] -18.1% | [6] 5.1%

Clc1ccnnc1Cl
inactive: [1] -17.7% | [2] -30.8% | [3] -43% | [4] 13.2% | [5] -37.5% | [6] -15.7%

CC(=O)OC(C)C(O)C(O)C(/C=C/C1CC=CC(=O)O1)OC(C)=O (stereo not drawn)
inactive: [1] 32.2% | [2] 9.45% | [3] 23.6% | [4] 10.6% | [5] 19.6% | [6] 11.8%

CCCC(=O)Oc1ccccc1C1CCCCC1
inactive: [1] 15.9% | [2] 23.8% | [3] 12.3% | [4] 21.3% | [5] 7.35% | [6] 3.45%

O=C(c1ccc(F)cc1)C1CC1
inactive: [1] 3.7% | [2] -17.8% | [3] 19% | [4] 9.3% | [5] -0.95% | [6] 2.25%

CNC(=O)CCC(NC(=O)OC(C)(C)C)C(=O)NC(Cc1ccc(NC(=O)CCCCC(C)=O)cc1)C(=O)NCC(=O)NC (stereo not drawn)
inactive: [1] -18.3% | [2] 13.9% | [3] -0.25% | [4] 9.8% | [5] 3.75% | [6] -2.1%

Nc1ccc(-c2ccccc2)cc1[N+](=O)[O-]
inactive: [1] 33.2% | [2] -8.85% | [3] 16.1% | [4] -23.2% | [5] 21.1% | [6] 8.8%

CN(C=C(c1ccccc1)c1ccccc1)c1ccccc1
inactive: [1] -15.6% | [2] -7.85% | [3] 2.2% | [4] -21.6% | [5] -12.8% | [6] -32.6%

CCCCCCCCCC(=O)Oc1cccc2onc(C)c12
inactive: [1] -21.2% | [2] -43.5% | [3] -20.2% | [4] -7.8% | [5] -13.5% | [6] -10.8%

CN(C)c1ncnc2ncn(C3OC(CO)C(O)C3O)c12 (stereo not drawn)
inactive: [1] 67.6% | [2] 46.6% | [3] 60.2% | [4] 7.3% | [5] -13.2% | [6] 61.7%

CCOC(=O)CN1CN(CCc2ccccc2)CC(C)(C)C1OCC (stereo not drawn)
inactive: [1] 37.1% | [2] 31.6% | [3] 43.4% | [4] 20.6% | [5] 41.2% | [6] 39.5%

COc1ccc(C2OCCC(C)O2)cc1OC (stereo not drawn)
inactive: [1] -14.6% | [2] -12.8% | [3] -19.7% | [4] -48.8% | [5] -33.5% | [6] -14.8%

CN(C)c1ccc(C(c2cc3c(cc2O)OCO3)N2CCN(C(c3ccc(N(C)C)cc3)c3cc4c(cc3O)OCO4)CC2)cc1 (stereo not drawn)
inactive: [1] 39.8% | [2] 31.4% | [3] 28.9% | [4] 9.3% | [5] 13.8% | [6] 36.5%

O=C(NCCCCCCNC(=O)C1CCCN1C(=O)OCc1ccccc1)C1CCCN1C(=O)OCc1ccccc1 (stereo not drawn)
inactive: [1] 0.6% | [2] -24.2% | [3] -8.15% | [4] -1.9% | [5] -5.7% | [6] 6.4%

Cc1ccc(S(=O)(=O)N/N=C(/c2ccccc2)c2ccsc2C)cc1
inactive: [1] 6.7% | [2] 37.3% | [3] 37% | [4] 24.2% | [5] 41.3% | [6] 53.4%

N#Cc1cc2c(n(C3OC(CO)C(O)C(O)C3O)c1=S)CCCCC2 (stereo not drawn)
inactive: [1] -3.95% | [2] -16% | [3] -3.75% | [4] -0.75% | [5] 5.65% | [6] 24.1%

CCN(CC)c1ccc(NC(C)=O)c(C)c1
inactive: [1] -16.2% | [2] 21.1% | [3] 9.65% | [4] -15.8% | [5] 18.1% | [6] 3.3%

CC1CCC2(C)CCC3(C)C(=CCC4C5(C)CCC(O)C(C)(C)C5CCC43C)C2C1C (stereo not drawn) (tested in a mixture with another compound)
inactive: [1] 23.8% | [2] -20.8% | [3] 9.95% | [4] -5.8% | [5] 0.6% | [6] 17.1%

COc1ccc(OC)c2c(Cl)ccnc12
inactive: [1] 17.1% | [2] 15.1% | [3] 15.6% | [4] 20.8% | [5] 11.1% | [6] 24.5%

O=C(C[n+]1ccccc1)c1cc2c(c3ccccc13)CCCC2
inactive: [1] 3.3% | [2] -3.2% | [3] 36.3% | [4] 20.8% | [5] -4.6% | [6] 19.5%

C1=CC(=P(c2ccccc2)(c2ccccc2)c2ccccc2)C=C1
inactive: [1] 20.4% | [2] 25.1% | [3] 10.4% | [4] 38.8% | [5] 4.3% | [6] 34%

— PubChem BioAssay (NCI)
